PHOSPHO1 block = blocks human PHOSPHO1 phosphatase activity | Q8TCT1 | recombinant PHOSPHO1, absorbance phosphatase assay | inhibition, % at 13.3 µM | 290,000 tested, 1.1% active | AID 1565; in the data active means inhibition above about 60%
Target sequence (Q8TCT1 whole entry, looked up): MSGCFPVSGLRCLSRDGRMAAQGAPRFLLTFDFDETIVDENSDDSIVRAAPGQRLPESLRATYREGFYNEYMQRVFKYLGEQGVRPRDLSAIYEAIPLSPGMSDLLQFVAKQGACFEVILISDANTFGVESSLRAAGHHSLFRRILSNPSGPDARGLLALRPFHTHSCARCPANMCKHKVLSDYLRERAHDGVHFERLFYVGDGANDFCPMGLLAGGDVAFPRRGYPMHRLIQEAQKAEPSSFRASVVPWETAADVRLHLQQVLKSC
aDG glyco act = alpha-DG glycosylation activation; Pro5-aDG cells, alpha-DG glycosylation AlphaScreen (IIH6); 0% Pro5, 100% B10-LARGE cell signal; 360,000 tested, 0.22% active; activation, % at 10 µM;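 active means activation of at least 8% versus controls, or a plate z-score of at least 8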;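 further: Pro5 are CHO cells carrying HIG-tagged alpha-DG that lacks glycosylation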
rCAG binder = binds r(CAG) RNA repeats; AID 651821; 370,000 tested, 1.3% active; r(CAG) RNA repeat, TO-PRO-1 dye displacement fluorescence; inhibition, % at 3 µM;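 active means inhibition above the plate cutoff, the mean of all test compounds on that plate plus 3 SD, cut at about 35% in these data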;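 further: higher means more dye released from RNA so lower well fluorescence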
APOBEC3G inh = APOBEC3G (human) deaminase inhibition; 330,000 tested, 0.28% active; Q9HC16; AID 493012; inhibition, % at 20 µM; recombinant A3G, ssDNA deamination FAM/TAMRA fluorescence;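 active means inhibition of at least 40% at 20 µM, with no more than 30% in the related APOBEC3A deaminase screen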
ALR inh = human ALR oxidase inhibition via reduced H2O2; inhibition, % (test concentration not listed); P55789; AID 485317; purified ALR, DTT oxidation, H2O2 HRP-luminol luminescence; 290,000 tested, 3.8% active;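 active means mean replicate inhibition above about 79%, with every replicate also reaching it, limit read from the data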
Target sequence (P55789 whole entry, looked up): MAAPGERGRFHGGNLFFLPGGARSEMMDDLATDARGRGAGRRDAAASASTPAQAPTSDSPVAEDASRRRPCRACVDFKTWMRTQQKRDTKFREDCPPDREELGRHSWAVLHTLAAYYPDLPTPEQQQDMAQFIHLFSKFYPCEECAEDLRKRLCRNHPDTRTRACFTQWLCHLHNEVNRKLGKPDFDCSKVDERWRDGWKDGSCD
APOBEC3A inh = inhibitors of human APOBEC3A DNA deaminase; P31941; recombinant A3A, FAM/TAMRA ssDNA deamination fluorescence; 330,000 tested, 0.41% active; inhibition, % at 20 µM;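 active means at least 40% inhibition at 20 µM here, with at most 30% in a related deaminase screen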
Target sequence (P31941 whole entry, looked up): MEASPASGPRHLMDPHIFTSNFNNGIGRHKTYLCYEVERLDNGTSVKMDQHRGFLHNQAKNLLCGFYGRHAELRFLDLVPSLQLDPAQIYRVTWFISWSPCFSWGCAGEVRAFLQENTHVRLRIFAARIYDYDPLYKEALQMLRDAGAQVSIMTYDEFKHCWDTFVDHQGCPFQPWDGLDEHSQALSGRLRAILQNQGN
APOBEC3A confirm = confirmation of human APOBEC3A DNA deaminase inhibitors; shares compounds with APOBEC3A inh; 1,400 tested, 63% active; inhibition, % at 20 µM; recombinant A3A, ssDNA deaminase UDG fluorescence assay;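 active means inhibition reaching a set limit, 80% of the first screen's cutoff, at 20 µM in any replicate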
UDG A3A counter = counter-screen for APOBEC3A inhibitors: UDG; inhibition, % at 20 µM; UDG counterscreen, FAM/TAMRA uracil oligo fluorescence; shares compounds with APOBEC3A inh; 1,000 tested, under 10 active; call rule not given here
Large screens that a line does not name were inactive (follow-up assays come after a bar, where shown). Compounds with a hit are over-represented: about 5.4% of the library has one in this group of screens.

CCC(C)N(C(=O)c1csnn1)C(C(=O)NC(C)(C)C)c1ccccc1 (configuration not stated)	APOBEC3A inh 62 | APOBEC3A confirm inactive | UDG A3A counter inactive
CC(=O)C1=C(C)NC2=C(C(=O)c3ccccc32)C1c1ccccc1 (configuration not stated)	none
COCc1cc(C)nc(N2CCN(Cc3ccccc3)CC2)c1C#N	PHOSPHO1 block 78, APOBEC3A inh 72 | APOBEC3A confirm 66 | UDG A3A counter inactive
Cc1ccoc1C(=O)NCc1occc1C(=O)O	none | APOBEC3A confirm inactive
Cc1nc(SCc2ccc(O)c([N+](=O)[O-])c2)n[nH]1	none
CN1CCCN(S(=O)(=O)c2ccccc2)CC1	APOBEC3A inh 67 | APOBEC3A confirm 61 | UDG A3A counter inactive
CC(C)C[C@H]1COc2cc(N3CCCC3)ccc2S(=O)(=O)N1	none (no result: PHOSPHO1 block, aDG glyco act, APOBEC3G inh, ALR inh, APOBEC3A inh)
CC(C)n1c(=O)c2ccccc2n1C(=O)c1ccccc1	none (no result: PHOSPHO1 block, APOBEC3G inh, ALR inh, APOBEC3A inh)
O=c1c2cc(C(F)(F)F)ccc2sn1-c1ccccc1	none (no result: PHOSPHO1 block, APOBEC3G inh, ALR inh, APOBEC3A inh)
O=C(O)c1ccc(NC(=O)c2cccc(S(=O)(=O)Nc3ccc(C(=O)O)cc3)c2)cc1	none (no result: ALR inh)
O=C(Nc1cccc2ncccc12)c1ccc(Cl)cc1	APOBEC3A inh 65 | APOBEC3A confirm 42
CCCCn1nnnc1C1(C)CCC(=O)N1Cc1cccnc1 (configuration not stated)	none (no result: PHOSPHO1 block, APOBEC3G inh, ALR inh, APOBEC3A inh)
O=C(/C=C/c1ccco1)N1CCN(S(=O)(=O)c2ccccc2)CC1	APOBEC3A inh 41 (no result: PHOSPHO1 block) | APOBEC3A confirm inactive
Cn1c(=O)c2[nH]c(SCC(=O)NCCc3ccc(F)cc3)nc2n(C)c1=O	none (no result: PHOSPHO1 block, aDG glyco act, APOBEC3G inh, ALR inh, APOBEC3A inh)
O=C(CN1C(=O)NC2(CCSC2)C1=O)NCc1ccccc1 (configuration not stated)	APOBEC3A inh 84 | APOBEC3A confirm inactive | UDG A3A counter inactive
COc1ccc(O)c(/C=C2/SC(=S)N(Cc3ccccc3)C2=O)c1	none
CCCCCCCn1ccc(=N)cc1	APOBEC3A inh 74 | APOBEC3A confirm 74 | UDG A3A counter inactive
N#Cc1ccc(S(=O)(=O)NC(=O)[C@H]2O[C@@H](n3ccc(=O)[nH]c3=O)[C@H](O)[C@@H]2O)cc1	none (no result: PHOSPHO1 block, aDG glyco act, APOBEC3G inh, ALR inh, APOBEC3A inh)
CCOC(=O)C1=C(C)Nc2sc(C(=O)c3ccc(F)cc3)c(N)c2C1c1ccc(C(=O)OC)cc1 (configuration not stated)	APOBEC3A inh 76 | APOBEC3A confirm inactive | UDG A3A counter inactive
CN(Cc1ccco1)C(=O)[C@@H](Cc1ccccc1)NC(=O)[C@H]1O[C@@H](n2ccc(=O)[nH]c2=O)[C@H](O)[C@@H]1O	none (no result: PHOSPHO1 block, aDG glyco act, APOBEC3G inh, ALR inh, APOBEC3A inh)
C[C@H](NC(=O)OCc1ccccc1)P(=O)(O)O	none (no result: PHOSPHO1 block, aDG glyco act, APOBEC3G inh, ALR inh, APOBEC3A inh)
O=C(Nc1ccc(F)c(Cl)c1)C1Cc2c(-c3ccco3)ccnc2O1 (configuration not stated)	none (no result: PHOSPHO1 block, APOBEC3G inh, ALR inh, APOBEC3A inh)
CCn1c(SCC(=O)N2CCCC2)nnc1-c1ccc(N)cc1	APOBEC3A inh 44 | APOBEC3A confirm 65 | UDG A3A counter inactive
Cc1ccc(N(Cc2cc3cccc(C)c3[nH]c2=O)S(=O)(=O)c2ccccc2)c(C)c1	APOBEC3A inh 54 (no result: rCAG binder) | APOBEC3A confirm 67 | UDG A3A counter inactive
O=C(CSc1nnc(NC(=O)c2ccc3c(c2)OCO3)s1)NCc1ccco1	APOBEC3A inh 88 | APOBEC3A confirm inactive | UDG A3A counter inactive
Cc1cccc2cc(=O)[nH]c(C)c12	APOBEC3A inh 40 | APOBEC3A confirm inactive
CCCC(=O)N1CCCC1(C)C(=O)N(C)Cc1cccc2ccccc12 (configuration not stated)	none (no result: PHOSPHO1 block, APOBEC3G inh, ALR inh, APOBEC3A inh)
CCn1c(SCC(=O)NCc2ccccc2)nnc1C(CO)NC(=O)c1ccccc1 (configuration not stated)	APOBEC3A inh 69 | APOBEC3A confirm 62 | UDG A3A counter inactive
CCOC(=O)c1ccc(N2C(=O)c3n[nH]c(C)c3C2c2cccnc2)cc1 (configuration not stated)	none
CCOC(=O)[C@]12CCCCC/C=C\1N(CCc1ccc(Cl)cc1)C(=O)[C@H]2CC(=O)N1CCCC1	none (no result: PHOSPHO1 block, aDG glyco act, APOBEC3G inh, ALR inh, APOBEC3A inh)
CSc1nc2ccc(S(=O)(=O)N3CCOCC3)cc2s1	none
COCCN1C(=O)C2=C(C1=O)C1N(C)c3ccccc3[C@@]13C[C@@H](CO)N(S(=O)(=O)c1ccc(OC)cc1)C3=N2 (some centres not stated)	none (no result: PHOSPHO1 block, aDG glyco act, APOBEC3G inh, ALR inh, APOBEC3A inh)
Oc1cccc(O)c1O	ALR inh 83, APOBEC3A inh 42 (no result: PHOSPHO1 block, aDG glyco act, rCAG binder) | APOBEC3A confirm 44
CCCCN(C(=O)c1cnccn1)c1c(N)n(CCC)c(=O)[nH]c1=O	APOBEC3A inh 45 (no result: PHOSPHO1 block) | APOBEC3A confirm 46 | UDG A3A counter inactive
CCn1c(CNC(=O)COc2ccc(C(C)C)cc2)nnc1SCC(=O)Nc1cc(F)ccc1C	APOBEC3A inh 78 | APOBEC3A confirm 77 | UDG A3A counter inactive
COc1ccc(N2Cc3cccc(C(=O)N4CCN(C(=O)c5ccco5)CC4)c3C2=O)cc1	APOBEC3A inh 59 | APOBEC3A confirm 43
Cc1nnc(SCC(=O)N2N=C(c3ccc(Cl)cc3)CC2c2ccco2)[nH]c1=O (configuration not stated)	APOBEC3A inh 50 | APOBEC3A confirm 10 | UDG A3A counter inactive
COC(=O)[C@]12C[C@H](CC(=O)N3CCOCC3)C(=O)N(Cc3cccc4ccccc34)C1=C[C@H](C(C)C)O[C@@H]2C1CC1	none (no result: PHOSPHO1 block, aDG glyco act, APOBEC3G inh, ALR inh, APOBEC3A inh)
CCOC(=O)C1C(=O)CC(C)(O)C(C(=O)OCC)C1c1ccc(F)cc1 (configuration not stated)	none
CN1CCN(CC(=O)Nc2sc3c(c2C(=O)Nc2ccccc2)CCCC3)CC1	APOBEC3A inh 57 | APOBEC3A confirm 43 | UDG A3A counter inactive
COc1ccc2c(c1)c(=O)oc1cc(OCC(=O)N3CCC(C)CC3)ccc12	APOBEC3A inh 54 (no result: rCAG binder) | APOBEC3A confirm 49 | UDG A3A counter inactive
Cc1cc(=O)oc2c(CN3CCN(CCO)CC3)c(O)ccc12	none
CCn1c(C)c2c([n+]1CC)CC(C)(C)CC2=O	PHOSPHO1 block 91, APOBEC3A inh 59 | APOBEC3A confirm 76 | UDG A3A counter inactive
COc1ccc([C@H]2N[C@]3(CCCN(Cc4ccc(F)cc4)C3=O)[C@H]3C(=O)N(C)C(=O)[C@@H]23)cc1	none (no result: PHOSPHO1 block, APOBEC3G inh, ALR inh, APOBEC3A inh)
CCC1Sc2ccc(S(=O)(=O)CCC(=O)N3CCc4ccccc43)cc2NC1=O (configuration not stated)	APOBEC3A inh 66 | APOBEC3A confirm inactive | UDG A3A counter inactive
COc1ccc(C(=O)N[C@H](C(=O)NCc2cccs2)C(C)C)cc1	APOBEC3A inh 40 | APOBEC3A confirm inactive | UDG A3A counter inactive
CCOC(=O)c1c(-c2ccccc2)csc1NC(=O)/C(C#N)=C/c1ccc(OC)c(OC)c1	none (no result: ALR inh)
CCN1CCN(c2ccc(S(=O)(=O)N3CCOCC3)cc2NC(=O)/C=C/c2ccc([N+](=O)[O-])cc2)CC1	APOBEC3A inh 43 (no result: PHOSPHO1 block) | APOBEC3A confirm 48 | UDG A3A counter inactive
COC(=O)c1ccc(CSc2nc3ccccc3c(=O)n2CC(C)C)o1	none
Cc1ccccc1P(=O)(c1ccccc1)c1ccccc1C	none (no result: PHOSPHO1 block, APOBEC3G inh, ALR inh, APOBEC3A inh)
COC(=O)[C@]12CCCCC=C1N(CCc1ccc(OC)c(OC)c1)C(=O)[C@H](CC(=O)NCc1ccc(C)o1)C2	none (no result: PHOSPHO1 block, APOBEC3G inh, ALR inh, APOBEC3A inh)
O=C1C=C(N2CCOCC2)c2ccccc2C1=O	none
